Results filed as inconclusive are left out. Calls of active or inactive are those of the source. The call rests on the fitted dose curve; in most records, active means well fitted inhibition curve with a large enough effect; inconclusive means small, poorly fitted or top-dose-only effect; inactive means flat fitted curve, though single readings scatter.
Experiments:
Assay in all cases: qHTS profiling for inhibitors of Plasmodium falciparum proliferation (AID 504749); further: nearly all actives have a fitted effect of over 60% in size
Conditions in all cases: P. falciparum in erythrocytes, SYBR Green DNA, 72 h; series mostly up to 28.7 µM
CP237 = tested on: CP237
Summary of the method: (§1)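 SYBR Green fluorescence (ex 485 nm, em 535 nm) reports parasite DNA after 72 h compound exposure of infected red cells at 0.3% parasitemia, 2.5% hematocrit; signal normalized to 0.29 uM artemisinin and vehicle wells.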

CP238 = tested on: CP238
Summary of the method: as §1

CP247 = tested on: CP247
Summary of the method: as §1

CP250 = tested on: CP250
Summary of the method: as §1

CP252 = tested on: CP252
Summary of the method: as §1

CP256 = tested on: CP256
Summary of the method: as §1

CP260 = tested on: CP260
Summary of the method: as §1

CP262 = tested on: CP262
Summary of the method: as §1

CP265 = tested on: CP265
Summary of the method: as §1

CP266 = tested on: CP266
Summary of the method: as §1

Measured: Potency

C=Cc1c(C)c2cc3[nH]c(cc4nc(cc5nc(cc1[nH]2)C(C)=C5CCC(=O)O)C(CCC(=O)O)=C4C)c(C)c3C=C
inactive: all assays above

Cc1cccc(Nc2cc(Cl)nc(SCC(=O)O)n2)c1C
inactive: all assays above

CC(O)COc1ccccc1 (centres undefined)
inactive: all assays above

Cc1cc2c(cc1S(N)(=O)=O)S(=O)(=O)CCC2
inactive: all assays above

C#CCN(C)Cc1ccccc1
not listed: CP266
inactive: all other assays above

O=C(O)c1ccccc1O
inactive: all assays above

O=C(O)c1ccccc1-c1ccc(C(F)(F)F)cc1
inactive: all assays above

O=C1OC(OC(=O)c2cccnc2Nc2cccc(C(F)(F)F)c2)c2ccccc21 (centres undefined)
inactive: all assays above

CC1(C)CO[C@@H](CC(=O)O)CN1
inactive: all assays above

NC(=O)NC(=O)Cc1ccccc1
inactive: all assays above

COc1ccccc1O
inactive: all assays above

O=C(O)CC(O)C(=O)O (centres undefined)
inactive: all assays above

Cc1cccc(C)c1NC(=O)CN(CC(=O)O)CC(=O)O
inactive: all assays above

O=C(O)c1ccccn1
inactive: all assays above

CC1=C(/C=C/C(C)=C/C=C/C(C)=C/C(=O)O)C(C)(C)CCC1
inactive: all assays above

CCCCc1ncc(/C=C(\Cc2cccs2)C(=O)O)n1Cc1ccc(C(=O)O)cc1
inactive: all assays above

NCCNCCNCCN
inactive: all assays above

COc1ccc(S(=O)(=O)Nc2nnc(CC(C)C)s2)cc1
inactive: all assays above

O=C1O[C@H]([C@@H](O)CO)C(O)=C1O
inactive: all assays above

Oc1cn2c(n1)Nc1ccc(Cl)c(Cl)c1C2
inactive: all assays above

Nc1ccc(S(=O)(=O)Nc2nccs2)cc1
inactive: all assays above

CCOC(=O)[C@H](CCc1ccccc1)N[C@@H](C)C(=O)N1C(=O)N(C)C[C@H]1C(=O)O
inactive: all assays above

CC(=O)c1ccc2c(c1)N(CCCN(C)C)c1ccccc1S2
inactive: all assays above

CCC(=O)Nc1ccc(O)cc1
inactive: all assays above

From PubChem BioAssay (NCATS)
